LASV entry inh: blocks Lassa virus binding to or entry into cells; AID 540256; Lassa virus pseudotype entry inhibition, cell reporter; Potency, µM (top dose mostly 37.9 µM), hits mostly inhibitors; actives 1.2% (n = 300,000); calls by dose curve; tested in HEK293 cells; further: nearly all actives have a fitted effect of over 50% in size
HCV inh: inhibitors of hepatitis C virus infection | Huh7.5.1 HCVcc-Cre infection, luciferase reporter, 44 h | Potency, µM (highest dose often 41.8 µM), most hits filed as inhibitors | actives 3.4% (n = 340,000) | AID 651820; active means well fitted inhibition curve with a large enough effect; inconclusive means small, poorly fitted or top-dose-only effect, or another doubt; inactive means no such curve, though single readings can be large or run the other way
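Cells (1,000/well) were plated 4 h before compound, then infected with HCVcc-Cre virus (~0.5 moi). After 44 h further culture, infection was read as luciferase luminescence following a 15 min substrate incubation at room temperature.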
FMDV inh: blocks foot and mouth disease virus | AID 1159524 | actives 1.2% (n = 410,000) | Potency, µM (highest dose often 57.9 µM), actives largely listed as inhibitors | FMDV antiviral cell-based qHTS; calls by dose curve; tested in HEK293T cells; further: read-out not given here; nearly all actives have a fitted effect of over 45% in size
Marburg entry inh: inhibitors of Marburg virus binding or cell entry; Marburg virus pseudotyped entry inhibition, cell reporter; Potency, µM (doses to about 37.8 µM), most hits filed as inhibitors; actives 1.8% (n = 300,000); calls by dose curve; tested in HEK293 cells
HCMV antiviral: human cytomegalovirus inhibition. HFF cells, HCMV-luciferase reporter, 72 h; active compounds read low. activity change, negative = inhibition, % at 57.5 µM. actives 4.5% (n = 410,000); in the data active means activity change below about -60%; inconclusive means no clear call, values can overlap the other calls; inactive means above about -39%
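After 16 h attachment at 37C, HFF cells received test compound and HCMV-luciferase (1 PFU/cell); reporter luminescence read 72 h later, data normalized against buffer-only and known inhibitor Salinomycin.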
Hits are given with their value; . = inactive; ? = inconclusive; / = not tested or not shown. An excerpt weighted towards active compounds, which were near 7.9% of everything screened.

SMILES | LASV entry inh | HCV inh | FMDV inh | Marburg entry inh | HCMV antiviral
Cc1ccc2[nH]c3c(c2c1)CCc1cn[nH]c1-3 | ? | 14.1µM | . | . | .
Cc1cc(OCCn2cncn2)ccc1[N+](=O)[O-] | / | . | . | / | .
CC(C)CN(C)Cc1c(C(=O)N2CCc3ccccc3C2)nc2ccc(Cl)cn12 | . | ? | . | 11.2µM | .
CC(=O)N1CCc2cc(S(=O)(=O)NC(Cc3ccccc3)C(=O)Nc3ccc(C)cc3C)ccc21 (centres undefined) | . | / | . | . | .
O=C(COc1ccc(F)cc1Cl)NC1CCCCCC1 | / | ? | . | / | .
COc1ccc(NC(=O)c2ccc(CN3CCc4ccccc4C3)cc2)cc1OC | / | 13µM | . | / | -64
O=c1c2oc3ccccc3c2n(Cc2ccccc2Cl)c(=O)n1Cc1ccc2c(c1)OCO2 | . | / | . | / | .
Oc1ccc(-c2cnccn2)cc1CN1CCN(C2CCCCC2)CC1 | / | / | . | / | /
COc1ccc(CNc2cc(C)nc3ncnn23)c(OC)c1 | . | ? | ? | ? | -81
COc1ccccc1-c1ccnc(-n2ncc(C(=O)NCCc3ccccn3)c2C)n1 | / | / | . | / | /
O=C(Nc1ccc(N2CCN(Cc3ccccc3)CC2)cc1)c1cccnc1 | . | . | . | . | -61
CCCCc1cc2c(cn1)=C(OC(=O)CCC(=O)OC)C(C)(OC(=O)CC)C(=O)C=2 (centres undefined) | ? | / | / | . | /
CCN1c2ccccc2NC2N=C(OC)C(c3ccccc3)C21 (centres undefined) | . | . | . | 23.1µM | /
CCOC(=O)C1=CCN(S(=O)(=O)c2ccccc2Br)C1c1ccc(Cl)c(Cl)c1 (centres undefined) | / | / | . | / | .
CSC(=Nc1ccccc1)N=C(SCc1ccccc1)N(C)C | 12.6µM | ? | ? | ? | -101.4
CC(=O)NC(c1ccc(C)cc1)c1cc([N+](=O)[O-])c2cccnc2c1O (centres undefined) | ? | ? | . | ? | -98.9
O=C(CN1C(=O)c2ccccc2S1(=O)=O)c1ccc(F)cc1 | / | . | . | / | -67.5
CCCNC(=O)c1ccc(COc2cccc3ccccc23)o1 | / | ? | ? | / | .
COCCN1C(=O)COCc2cc(-c3ccc(N(C)C)cc3)ccc21 | / | / | / | / | .
Cc1ccc2nc(NC(=O)c3ccco3)sc2c1 | 1µM | . | . | 4.47µM | ?
CS(=O)(=O)N1CCN(c2ccccc2NC(=O)c2cc(Br)ccc2Cl)CC1 | . | . | . | . | .
Cc1cc(/C=C2\SC(=S)N(Cc3ccco3)C2=O)c(C)n1-c1cccnc1 | . | ? | . | . | .
CC[C@]12c3[nH]c4ccc(Cl)cc4c3CCN1C(=O)[C@@H](CC(=O)NCc1ccco1)C[C@@H]2C(=O)N1CCN(C(=O)C2CC2)CC1 | / | . | . | / | .
CC(C)COCC(CN(Cc1ccccc1)c1ccccc1)N1CCCC1 (centres undefined) | . | . | ? | ? | -67.0
CCc1ccccc1NC(=O)CN1C(=O)COc2ccc(S(=O)(=O)N3CCCCCC3)cc21 | . | / | . | / | .
SMILES | LASV entry inh | HCV inh | FMDV inh | Marburg entry inh | HCMV antiviral
CCCCNC(=O)C(CC)(ONc1ccccc1C(F)(F)F)c1ccccc1OC (centres undefined) | / | . | . | / | .
COc1ccc(-c2nc3c(c(=O)[nH]c(=O)n3Cc3ccccc3)n2CCO)cc1 | 2.2µM | . | . | . | .
COc1ccc(-c2nc3cnc(N4CCOCC4)nc3n(-c3ccc(OC)cc3)c2=O)cc1 | / | / | . | / | /
COc1ccc(-c2nc3cc(F)ccc3cc2CN(C(=O)c2cccs2)C2CC2)cc1 | / | / | . | / | /
Cc1ccc(CNc2ccc3c(c2)OCO3)cc1 | . | 10µM | . | ? | /
CCCCNCCOCCSc1ccc(Cl)cc1 | . | 7.94µM | . | ? | .
COc1ccc(-c2cc(C(F)(F)F)n3nc(C(=O)Nc4cccc(Cl)c4Cl)cc3n2)cc1OC | . | / | . | / | .
O=C(Nc1cccc(OCc2cc(=O)n3ccccc3n2)c1)c1ccccc1Br | . | / | . | / | .
NC1=NC[C@H](CC2CCCCC2)N1CCc1cc(C(F)(F)F)cc(C(F)(F)F)c1 | / | . | ? | / | -100
CCN(CC)CCCn1c(C)cc2c(c1=O)C(c1cccc(Cl)c1)C(C#N)=C(N)O2 (centres undefined) | ? | . | . | 11µM | .
Clc1ccc(CN2C3=NCCN3c3ccccc32)cc1 | . | 12.6µM | . | ? | .
CCCC(c1nnnn1Cc1ccc(F)cc1)N1CCN(C)CC1 (centres undefined) | . | . | . | . | .
O=C(Nc1nc2c(F)c(F)c(F)cc2s1)c1ccco1 | . | . | . | ? | .
CN(C)c1ccc(/C=C/c2nc3ccccc3s2)cc1 | 2.24µM | . | 5.01µM | 2µM | -92.2
COc1ccc(C(=O)/C=C/NCc2ccc(C)cc2)cc1 | ? | . | . | . | -60.5
O=C(O)CCNc1ccc(NCCC(=O)O)c2c1C(=O)c1ccccc1C2=O | / | . | ? | / | -72
COc1ccc(CNC(=O)c2cn(Cc3ccc(S(=O)(=O)N(C)C)cc3)c(=O)s2)cc1 | / | / | ? | / | -81.2
CCCCNc1ncnc2c1cnn2-c1ccccc1 | ? | ? | . | 10µM | .
CC(Oc1ccccc1)c1nnc(SCC(=O)NC2CC2)n1C (centres undefined) | . | . | . | ? | .
COc1ccc(NC(=O)CSc2ccc(-c3ccco3)nn2)cc1 | . | . | . | ? | -66
COc1ccc(/C(C)=N/NC(=S)NCCc2ccccc2)cc1 | ? | . | . | ? | -114
Cc1cc(C)nc(NS(=O)(=O)c2ccc(NC(=S)NC(=O)CC(C)C)cc2)n1 | . | . | . | ? | .
COc1ccc2c(c1)[C@@H](NC(C)=O)[C@H](C)[C@@H](c1ccccc1)N2C(C)=O | / | / | / | / | .
CN(C)/C=N/c1nc(-c2ccc3ccccc3c2)cs1 | 10µM | ? | . | ? | .
COc1ccc(Sc2ncnc3onc(C)c23)cc1 | / | . | . | / | .
SMILES | LASV entry inh | HCV inh | FMDV inh | Marburg entry inh | HCMV antiviral
Cc1cnccc1CN(C)Cc1nc(Cc2ccccc2Cl)no1 | ? | ? | ? | . | -60.5
NC(c1csc(NC(=O)Nc2cccc(Cl)c2)n1)c1ccccc1Cl (centres undefined) | / | / | . | / | -76
Oc1ccccc1C1CC(c2cccs2)=NC(c2ccc(Cl)cc2)N1 (centres undefined) | / | ? | . | / | -70.1
CC1CC(C)CN(Cc2nc(N)nc(Nc3ccc4ccccc4c3)n2)C1 (centres undefined) | ? | 13µM | . | ? | .
COc1ccc(S(=O)(=O)NNc2nc(C)cc(C)n2)cc1[N+](=O)[O-] | . | . | . | . | /
COc1ccc(C(=O)Nc2nc3c(s2)Cc2cc(OC)ccc2-3)cc1 | . | 12.6µM | 10µM | . | ?
Cc1cccc(C)c1NC(=O)CNC(=O)C(Cc1ccccc1)NC(=O)c1ccccc1 (centres undefined) | . | . | . | . | .

Screens deposited in PubChem by National Center for Advancing Translational Sciences (NCATS).
